Measurements from paper PMC4552634, “A New Set of Chemical Starting Points with Plasmodium falciparum Transmission-Blocking Potential for Antimalarial Drug Discovery” (PLoS ONE, 2015).
Read-outs that look alike come from different tables or passages of the source. The whole screen tested about 13,000 compounds, of which about 3,200 (25%) showed an effect of 50% or more. The list shows a part of the results.

System: P. falciparum stage V gametocytes
Set-up: BacTiter-Glo ATP luminescence viability of purified stage V gametocytes in 384-well plates, per cent inhibition versus DMSO
Conditions: 48 h, 5 µM, inhibitor

Row | Structure (SMILES) | % Inhibition | % Inhibition (% Inhibition)
1 | O=C(Cc1ccc([N+](=O)[O-])cc1)N1CCc2cc3nccc(N4CCN5CCC[C@@H]5C4)c3cc21 [TCMDC-140039] | -19.96% | 
2 | COc1ccccc1N1CCN(C(C(=O)NCc2ccc3c(c2)OCO3)c2ccc(C)cc2)CC1 (stereo not drawn) [TCMDC-135503] | -4.748% | 
3 | Nc1nc(N)c2c(ccc3c2ccn3Cc2ccc(OCc3ccccc3)cc2)n1 [TCMDC-137336] | 29.32% | 
4 | CC(Cc1ccc(C(=O)Nc2ccc(CC(C)NCCc3cccc(Cl)c3)cc2)cc1)NCCc1ccc(C(F)(F)F)cc1 (stereo not drawn) [TCMDC-139790] | 137.5% | 
5 | CC(C)N1CCC(N(Cc2ccc(-c3ccc(C(F)(F)F)cc3)cc2)C(=O)Cn2c(CCc3cccc(F)c3F)cc(=O)c3cn(C)nc32)CC1 [TCMDC-136048] | 117.7% | 
6 | CCCCc1nc2nc(N)nc(N)c2cc1CCC [TCMDC-137499] | 32.62% | 
7 | COc1ccc(O)c(C(=O)c2cc(C(=O)NCCc3ccccc3)c(=O)n(CCc3ccccc3)c2)c1 [TCMDC-125435] | -12.88% | 
8 | CC(C)(C)OC(=O)N[C@@H](CS(=O)(=O)CCN=C(N)COCc1ccccc1)C(=O)OC(C)(C)C [TCMDC-138107] | 24.21% | 
9 | Clc1cc(Cl)c2c(c1)C(NCCCNc1nc3ccccc3[nH]1)CCO2 (stereo not drawn) [TCMDC-139802] | -25.37% | 
10 | O=C(Nc1cccc(F)c1)NC1CCN(c2ccnc3cc(Cl)ccc23)C1 (stereo not drawn) [TCMDC-133655] | -21.12% | 
11 | O=C(Nc1cc(C(F)(F)F)ccc1-n1cncn1)C1(c2ccccc2)CC1 [TCMDC-125454] | 25.16% | 
12 | Cc1cc(N[C@@H](Cc2ccccc2)C(=O)NCc2cccc(F)c2)nc(NCCc2ccccc2)n1 [TCMDC-134773] | 75.65% | 
13 | CCN(CCCN1CCCCC1)c1cc(C)nc(Nc2cc(F)cc(F)c2)n1 [TCMDC-132450] | 49.02% | 
14 | CCCCCCN1CCC(NCc2ccc(Cl)cc2)CC1 [TCMDC-141666] | 71.31% | 
15 | CS(=O)(=O)Cc1ccc(Nc2nccc(-c3c(-c4cccc(NC(=O)c5c(F)cccc5F)c4)nn4ncccc34)n2)cc1 [TCMDC-135681] | 52.9% | 
16 | CC(=O)c1cccc2[nH]c(C(=O)NC3CCC(CCN4CCc5ccc(C#N)cc5C4)CC3)cc12 (stereo not drawn) [TCMDC-139218] | 4.712% | 
17 | Nc1ccc(-c2ccc(NC(=O)Nc3ccccc3)cc2)cn1 [TCMDC-133409] | 8.914% | 
18 | COc1cc(NC(=O)c2ccc(-c3ccccc3)cc2)ccc1OCCCN1CCC(c2ccccc2)CC1 [TCMDC-141370] | -49.11% | 
19 | O=C(/C=C/c1ccc(Cl)c(Cl)c1)NCCCCCN1CCCN(C(=O)Nc2ccc(Cl)c(C(F)(F)F)c2)CC1 [TCMDC-135762] | -47.47% | 
20 | CCc1c(CCNCCCCCCNCCc2ccc3c(c2C)OCO3)ccc2c1OCO2 [TCMDC-132093] | 97.88% | 
21 | O=C(/C=C/c1ccccc1O)NCCCCCN1CCC(c2c[nH]c3ccccc23)CC1 [TCMDC-139697] | 92.48% | 

Row | Structure (SMILES) | % Inhibition | % Inhibition (% Inhibition)
22 | NCc1ccc(CNCc2cccc(-c3ccc(-c4nc5cc(C(F)(F)F)ccc5[nH]4)cc3)c2)cc1 [TCMDC-132811] | 93.89% | 
23 | Cc1cccc2c3c([nH]c12)C1(CCN(Cc2ccccc2)CC1)NC(C(=O)NCc1ccccc1)C3 (stereo not drawn) [TCMDC-141244] | -26.21% | 
24 | CN1CCN(c2ccnc3cc4ccccc4cc23)CC1 [TCMDC-124200] | 1.444% | 
25 | Cc1cccc2[nH]c(-c3cccc(-c4cccc(CN5CCCC5CN)c4)c3)nc12 (stereo not drawn) [TCMDC-132989] | 49.36% | 
26 | Cc1cccc(Cl)c1S(=O)(=O)Nc1cccc(CCN2CCC(N3CCCCC3)CC2)c1 [TCMDC-134063] | 18.66% | 
27 | O=C(Nc1ccc(OC2CCN(Cc3ccco3)CC2)c(Cl)c1)c1ccc2ncccc2c1 [TCMDC-133984] | 86.08% | 
28 | CN1CC=C(c2csc3ccc(NC(=O)Nc4ccc(-c5ccncc5)c(Cl)c4)cc23)CC1 [TCMDC-139226] | -3.853% | 
29 | COCCNCc1cccc(-c2ccc3nccc(Nc4cc(O)ccc4C)c3c2)c1 [TCMDC-138480] | 40.94% | 
30 | COc1ccc(CC(C)CON2C(N)=NC(N)=NC2(C)C)cc1 (stereo not drawn) [TCMDC-131722] | 5.106% | 
31 | COc1cc(C(=O)NCCCN2CCN(c3cc(Cl)ccc3OC)CC2)ccc1-c1nc2cc(Cl)c(Cl)cc2[nH]1 [TCMDC-140079] | 4.425% | 
32 | NCCNC(=O)c1ccc(-c2cnc3[nH]cc(-c4ccc(C(N)=O)cc4)c3c2)cc1 [TCMDC-132359] | 74.46% | 
33 | CC(C)c1ccc(-c2noc(SCC(=O)N(C)c3ccc(F)cc3)n2)cc1 [TCMDC-124744] | -3.802% | 
34 | N=c1c(C(=O)NCc2ccccc2)cc2c(=O)n3ccccc3nc2n1CCc1ccccc1 [TCMDC-124378] | 0.2894% | 
35 | Cc1ccc(NC(=O)c2ccc(CN3CCCN(Cc4cccc(O)c4)CC3)cc2)cc1 [TCMDC-136398] | -12.68% | 
36 | COc1ccc(CNC(=O)c2cnc3c(O)cccc3c2Nc2cccc(NC(=O)c3ccc(-c4ccccc4)cc3)c2)cc1.O=C(O)C(F)(F)F [TCMDC-139611] | 77.42% | 
37 | CN(C)CCCn1c(C(=O)OC(c2ccccc2)c2ccccc2)cc2cc(OCc3ccccc3)ccc21 [TCMDC-138114] | 99.58% | 
38 | CN(C)c1ccnc2ccc(NC(=O)Nc3ccnc4ccccc34)cc12 [TCMDC-139749] | 70.09% | 
39 | CN(c1cc(NC(=O)c2cccs2)ccn1)C1CCN(Cc2cccc(C#N)c2)CC1 [TCMDC-134970] | 39.85% | 
40 | COc1cccc(NC(=O)NC2CCN(c3ccnc(Nc4ccc(F)cc4)n3)C2)c1 (stereo not drawn) [TCMDC-133602] | -32.07% | 
41 | O=C(CCc1cccc(O)c1)NCC(NCCCNc1cc(=O)c2ccccc2[nH]1)c1cc(Br)cc(Br)c1 (stereo not drawn) [TCMDC-140319] | -27.67% | 
42 | CCCCOc1cc2[nH]cc(C(=O)OCC)c(=O)c2cc1OCCCC [TCMDC-137523] | 63.76% | 

Row | Structure (SMILES) | % Inhibition | % Inhibition (% Inhibition)
43 | Cc1c(C)n(C2CCCC2)c2ncnc(OC3CCN(CC(=O)NCC4CC4)CC3)c12 [TCMDC-134421] | 19.09% | 
44 | O=C(N[C@@H](Cc1ccccc1)C(=O)NCCN1CCCCC1)c1ccc(O)c(-c2cccc(C(F)(F)F)c2)c1 [TCMDC-140816] | 36.65% | 
45 | CN(C)CCOc1cc(NC(=O)Nc2ccc(-c3ccncc3)c(Cl)c2)ccc1I [TCMDC-139135] | 19.45% | 
46 | Cc1nc(-c2nc(NCCc3cnccn3)ncc2-c2ccsc2)sc1C [TCMDC-125363] | 69.56% | 
47 | COc1ccc2nccc([C@@H](O)CN3CCC(NC(=O)c4cc5ccccc5[nH]4)CC3)c2c1 [TCMDC-140780] | -18.21% | 
48 | Fc1ccc2[nH]c(-c3cccc(-c4cccc(CNCc5cnn(-c6ccccc6)n5)c4)c3)nc2c1.O=C(O)C(F)(F)F [TCMDC-132976] | -2.641% | 
49 | CC(O)C1CCCCN1C(=O)c1cccc(-c2cccc(-c3nc4ccccc4[nH]3)c2)c1 (stereo not drawn) [TCMDC-132313] | 8.745% | 
50 | Cc1cccc2[nH]c(-c3cccc(-c4ccc(NC(=O)C5CC(=O)Nc6ccccc65)cc4)c3)nc12 (stereo not drawn) [TCMDC-137098] | -77.35% | 
51 | COC(=O)/C=C/c1ccc(CC(C)NCC(O)c2cccc(C(F)(F)F)c2)cc1 (stereo not drawn) [TCMDC-131448] |  | -0.1444%
52 | O=C(Nc1ccc(-c2nc3ccccc3[nH]2)cc1)c1ccc(N2CCOCC2)c([N+](=O)[O-])c1 [TCMDC-124372] | -1.163% | 
53 | CCOc1ccccc1CCNC(C)Cc1ccc(C(=O)Nc2ccc(CC(C)NCCc3cccc(Cl)c3)cc2)cc1 (stereo not drawn) [TCMDC-139805] | 111.8% | 
54 | CC(=O)Nc1cccc(Nc2c3ccccc3nc3ccccc23)c1 [TCMDC-123741] | -71.42% | 
55 | COc1cc(NC(=O)/C=C/c2cc(F)cc(F)c2F)cc(OCCN2CCC3(CC2)OCCO3)c1 [TCMDC-140933] | -20.54% | 
56 | Cc1noc(-c2ccc3c(c2)CCN(CCC2CCC(NC(=O)/C=C/c4cccc(Cl)c4)CC2)CC3)n1 (stereo not drawn) [TCMDC-139877] | -87.8% | 
57 | O=[N+]([O-])c1ccc2ncnc(Nc3ccc(F)c(Cl)c3)c2c1 [TCMDC-123784] | 0.775% | 
58 | O=C(Nc1cccc(C(F)(F)F)c1)c1cccc(S(=O)(=O)NCC2CCCN(CC3CCCCC3)C2)c1 (stereo not drawn) [TCMDC-132770] | 87.2% | 
59 | Cc1ccc(C)c(S(=O)(=O)Nc2ccc(Br)cc2C(=O)Nc2cccc(C(F)(F)F)c2)c1 [TCMDC-141482] | 10.24% | 
60 | C=CCOc1ccccc1CNCC(O)c1cccc(C(F)(F)F)c1 (stereo not drawn) [TCMDC-140394] | 31.37% | 
61 | CC(C)(C)c1cc(C(=O)N2CCN(c3cnccn3)CC2)n(Cc2ccccc2)n1 [TCMDC-133778] | 6.708% | 
62 | Cc1nc(-c2nc(N3CCOCC3)ncc2-c2ccsc2)sc1C [TCMDC-125356] | 0.6256% | 
63 | CCC(CC)OC(=O)C(C)c1cccc(C(=O)c2ccccc2)c1 (stereo not drawn) [TCMDC-138666] | -7.418% | 
